Growth inhibition, inhibition and outcome data for 20 molecules are collected here from PubChem BioAssay.

Experiment [1] in a line: antimalarial activity against Dd2 strain (AID 2302;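 active means growth inhibition above 50% at the single 2 µM test dose, taken to imply half-maximal potency below 2 µM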;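 further: 0% = DMSO untreated growth and 100% = chloroquine plus artemisinin killed control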). The following applies: P. falciparum Dd2 in RBCs, LDH growth readout, 72 h; at 2 µM; hits give high values.
A short description of experiment [2]: HepG2 cytotoxicity, primary screen, cytotoxicity control for P. falciparum antimalarial project, cell-based, ATP luminescence (AID 2303;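 active means inhibition above 50%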;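 further: 0% = DMSO wells and 100% = digitonin-killed cells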). The following applies: HepG2 viability, 24-48 h, at 10 µM, hits give high values.
Experiment [3] has as its target L-lactate dehydrogenase (Plasmodium falciparum (isolate CDC / Honduras)) (UniProt Q27743). The experiment in a line: PfLDH activity inhibition – cell lysate, 3D7 strain, counter-screen for P. falciparum growth inhibition project (AID 2304).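 Further: 0% = vehicle and 100% = reference inhibitor.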 The conditions noted are these: P. falciparum 3D7 crude extract, LDH APAD/NBT absorbance; at 2 µM; hits give high values. (A counterscreen serves to expose hits that act by an unwanted route or on another target.)

Experiment [4] is described as follows: inhibition of 3D7 malaria parasite growth – strain 3D7 (AID 2306).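 Further: 0% = DMSO wells and 100% = chloroquine plus artemisinin control wells.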 The following applies: P. falciparum 3D7 erythrocytic growth, LDH absorbance, 72 h; at 2 µM; hits give high values.
For experiment [5], the target named is Calcium-dependent protein kinase 1 (Plasmodium falciparum (isolate 3D7)) (UniProt P62344). The experiment in a line: PfCDPK1 kinase inhibitors, biochemical, TCAMS library (AID 1159585; cut-off not given, nearly all actives have IC50 up to about 0.98 µM;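 further: inhibitors leave more ATP so luminescence rises with inhibition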). The conditions noted are these: recombinant PfCDPK1, Kinase-Glo ATP depletion luminescence. On the technique in general: Kinase-Glo reads ATP consumption through a luciferase reaction.
Chain of Calcium-dependent protein kinase 1 (Plasmodium falciparum (isolate 3D7)) (P62344 whole entry, looked up): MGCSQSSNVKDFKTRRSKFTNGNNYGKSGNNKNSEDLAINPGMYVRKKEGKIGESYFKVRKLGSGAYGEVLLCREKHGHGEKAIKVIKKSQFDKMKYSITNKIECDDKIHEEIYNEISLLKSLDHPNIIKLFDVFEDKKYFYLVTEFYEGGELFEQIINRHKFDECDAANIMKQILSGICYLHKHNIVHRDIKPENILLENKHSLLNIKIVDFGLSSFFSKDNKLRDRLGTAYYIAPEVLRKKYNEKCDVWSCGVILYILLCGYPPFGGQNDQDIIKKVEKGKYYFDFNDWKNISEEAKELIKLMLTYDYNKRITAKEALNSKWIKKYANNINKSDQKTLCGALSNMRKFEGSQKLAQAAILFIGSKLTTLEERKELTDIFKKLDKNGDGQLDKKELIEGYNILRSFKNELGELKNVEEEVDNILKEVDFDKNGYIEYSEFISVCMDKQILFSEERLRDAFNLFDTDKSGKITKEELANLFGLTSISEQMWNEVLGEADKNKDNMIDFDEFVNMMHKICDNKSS

Experiment [6] concerns the target Plasmodium falciparum protein kinase 6 (PK6, PF3D7_1337100) (UniProt Q8IDW1). As to the kind of experiment: PfPK6 kinase inhibitors, biochemical, TCAMS library (AID 1159586). The conditions noted are these: recombinant PfPK6, Kinase-Glo ATP depletion luminescence.
In experiment [7] the target is Protein kinase 7 (PK7), Plasmodium falciparum 3D7 (PF3D7_0213400) (UniProt Q7YTF7). The experiment in a line: inhibition of Plasmodium PK7 catalytic activity – biochemical, TCAMS antimalarial set, Kinase-Glo luminescence (AID 1159587). The conditions noted are these: recombinant PfPK7, Kinase-Glo ATP depletion luminescence.
Chain of Protein kinase 7 (PK7), Plasmodium falciparum 3D7 (PF3D7_0213400) (Q7YTF7 1-343): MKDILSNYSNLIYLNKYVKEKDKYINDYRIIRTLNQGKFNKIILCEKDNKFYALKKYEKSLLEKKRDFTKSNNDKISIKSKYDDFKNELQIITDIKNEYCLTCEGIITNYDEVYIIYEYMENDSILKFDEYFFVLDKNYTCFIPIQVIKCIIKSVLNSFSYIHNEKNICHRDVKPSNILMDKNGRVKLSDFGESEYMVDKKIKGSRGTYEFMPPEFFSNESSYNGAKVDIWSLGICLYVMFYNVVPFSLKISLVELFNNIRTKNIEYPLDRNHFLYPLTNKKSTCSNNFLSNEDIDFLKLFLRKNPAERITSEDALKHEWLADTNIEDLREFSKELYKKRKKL
The target of experiment [8] is Calcium-dependent protein kinase 4 (Plasmodium falciparum (isolate 3D7)) (UniProt Q8IBS5). As to the kind of experiment: PfCDPK4 kinase inhibitors, biochemical, TCAMS library (AID 1159588; cut-off not given, nearly all actives have IC50 up to about 0.91 µM). The following applies: recombinant PfCDPK4, Kinase-Glo ATP depletion luminescence.
Chain of Calcium-dependent protein kinase 4 (Plasmodium falciparum (isolate 3D7)) (Q8IBS5 whole entry, looked up): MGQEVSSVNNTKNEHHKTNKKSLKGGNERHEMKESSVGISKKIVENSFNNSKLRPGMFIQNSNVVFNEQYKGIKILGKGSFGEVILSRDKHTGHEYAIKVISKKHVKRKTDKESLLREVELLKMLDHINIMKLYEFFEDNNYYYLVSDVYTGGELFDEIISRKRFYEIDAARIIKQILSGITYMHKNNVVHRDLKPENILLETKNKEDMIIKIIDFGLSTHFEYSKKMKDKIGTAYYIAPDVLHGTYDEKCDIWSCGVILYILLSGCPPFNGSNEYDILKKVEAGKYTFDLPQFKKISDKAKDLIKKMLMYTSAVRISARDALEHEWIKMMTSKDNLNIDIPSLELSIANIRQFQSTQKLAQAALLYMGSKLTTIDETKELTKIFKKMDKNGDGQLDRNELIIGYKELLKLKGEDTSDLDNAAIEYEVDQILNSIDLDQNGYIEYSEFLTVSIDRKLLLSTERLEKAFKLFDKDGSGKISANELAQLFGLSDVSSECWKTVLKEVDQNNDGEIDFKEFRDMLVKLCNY

Broadly, the inhibition is the relative decrease from the control value, in per cent.

Values without a mark were called inactive. For some of these results: Entries with a potency or affinity are not part of this list. Active and inactive are the calls of the source. Unless noted, how the calls were made is not given here.

Chain of L-lactate dehydrogenase (Plasmodium falciparum (isolate CDC / Honduras)) (Q27743 whole entry, looked up): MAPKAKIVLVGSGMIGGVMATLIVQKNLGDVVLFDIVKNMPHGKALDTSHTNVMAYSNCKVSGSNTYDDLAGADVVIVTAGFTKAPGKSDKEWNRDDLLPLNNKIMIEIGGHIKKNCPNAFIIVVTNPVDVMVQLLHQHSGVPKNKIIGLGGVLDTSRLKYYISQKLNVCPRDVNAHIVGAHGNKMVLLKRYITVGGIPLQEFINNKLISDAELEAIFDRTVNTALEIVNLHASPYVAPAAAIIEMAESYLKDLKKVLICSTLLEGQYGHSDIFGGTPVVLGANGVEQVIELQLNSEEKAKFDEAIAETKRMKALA
Chain of Plasmodium falciparum protein kinase 6 (PK6, PF3D7_1337100) (Q8IDW1 1-305): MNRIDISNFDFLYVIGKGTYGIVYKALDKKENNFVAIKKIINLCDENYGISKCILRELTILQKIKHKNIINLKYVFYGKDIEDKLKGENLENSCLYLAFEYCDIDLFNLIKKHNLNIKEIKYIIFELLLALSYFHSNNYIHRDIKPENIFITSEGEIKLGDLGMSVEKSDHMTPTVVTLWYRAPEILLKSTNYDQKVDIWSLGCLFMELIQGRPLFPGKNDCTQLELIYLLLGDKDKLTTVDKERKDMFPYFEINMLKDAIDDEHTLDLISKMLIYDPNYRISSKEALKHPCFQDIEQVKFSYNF

With `Cc1nc2nc(N)nc(N)c2c(C)c1Cc1ccc(Cl)cc1`, the growth inhibition in experiment [1] is 22%; in experiment [4], 94% (active). In addition, the inhibition in experiment [2] is 62% (active); in experiment [3] it was 0%. The result in experiment [5], in experiment [6], in experiment [7] and in experiment [8] was inactive.

On to `CNC(=O)c1ccc2nc(-c3ccc(-c4ccccc4)cc3)n(CC3CCN(CC4CCCC4)CC3)c2c1`, for which the growth inhibition in experiment [1] is 36%; in experiment [4], 84% (active). Moreover, the inhibition in experiment [2] is 13%; in experiment [3], -6%. Also, the result in experiment [5], in experiment [6], in experiment [7] and in experiment [8] was inactive.

In the case of `Fc1ccccc1COc1ccc(Nc2ncnc3ccc(-c4nnc(C(F)(F)F)o4)cc23)cc1Cl`, the figures for the growth inhibition in experiment [1] and in experiment [4] were 46% and 100% (active), respectively. For the same molecule, the inhibition was 7% in experiment [2] and 4% in experiment [3]. For the same molecule, the result in experiment [5], in experiment [6], in experiment [7] and in experiment [8] was inactive.

`COc1cc2nccc(Nc3ccc(NC(=O)c4ccc(C)cc4)c(O)c3)c2cc1OC`: the growth inhibition is 77% (active) in experiment [1] and 101% (active) in experiment [4]. In addition, the inhibition in experiment [2] is 96% (active); in experiment [3] it was 1%. The outcome in experiment [5], in experiment [6], in experiment [7] and in experiment [8] was inactive.

For `CC(C)(C)NCCN(Cc1ccc(-c2ccc(C(F)(F)F)cc2)cc1)C(=O)Cn1c(CCc2cccc(F)c2F)nc(=O)c2ccccc21`, the growth inhibition in experiment [1] was 68% (active); in experiment [4] it was 99% (active). Moreover, the inhibition was 46% in experiment [2] and -4% in experiment [3]. For the same molecule, the result in experiment [5], in experiment [6], in experiment [7] and in experiment [8] was inactive.

In the case of `Cc1cccc(-n2c(Nc3ccc(C)c(Cl)c3)nc3ccc(S(=O)(=O)NC(C)C(C)C)cc32)c1` (stereo not given), the growth inhibition in experiment [1] and in experiment [4] was 97% (active) throughout. Further, the inhibition in experiment [2] is -9%; in experiment [3] it was 4%. Also, the outcome in experiment [5], in experiment [6], in experiment [7] and in experiment [8] was inactive.

In the case of `CC1Cc2ccccc2N1S(=O)(=O)c1cc(OCC(F)(F)F)ccc1OCC(F)(F)F` (stereo not given), the growth inhibition in experiment [1] is 95% (active); in experiment [4], 96% (active). The figures for the inhibition in experiment [2] and in experiment [3] were 10% and 0%, respectively. The result in experiment [5], in experiment [6], in experiment [7] and in experiment [8] was inactive.

Regarding `CCCC(CNCc1cccc(OCC)c1)CNc1cc(=O)c2ccccc2[nH]1` (stereo not given), the values for the growth inhibition in experiment [1] and in experiment [4] were 97% (active) and 101% (active), respectively. Moreover, the inhibition was -4% in experiment [2] and 4% in experiment [3]. The result in experiment [5], in experiment [6], in experiment [7] and in experiment [8] was inactive.

With `Cc1cc(=O)[nH]c(-n2nc(C)cc2NC(=O)CC(c2ccccc2)c2ccccc2)n1`, the growth inhibition in experiment [1] was 62% (active); in experiment [4] it was 90% (active). For the same molecule, the inhibition in experiment [2] is 42%; in experiment [3] it was 2%. The outcome in experiment [5], in experiment [6], in experiment [7] and in experiment [8] was inactive.

Regarding `O=C(Nc1ccc(C(=O)N(Cc2ccc3c(c2)OCO3)C2CCCC2)cc1)c1cccs1`, the growth inhibition in experiment [1] is 95% (active); in experiment [4] it was 97% (active). The inhibition was 14% in experiment [2] and 4% in experiment [3]. The outcome in experiment [5], in experiment [6], in experiment [7] and in experiment [8] was inactive.

`O=C(c1cc2cccc([N+](=O)[O-])c2[nH]1)N1CCC(CCN2CCC(c3c[nH]c4ccccc34)CC2)CC1`: the growth inhibition in experiment [1] is 24%; in experiment [4], 89% (active). For the same molecule, the figures for the inhibition in experiment [2] and in experiment [3] were 45% and 1%, respectively. The outcome in experiment [5], in experiment [6], in experiment [7] and in experiment [8] was inactive.

On to `CN(C)c1cc(C(=O)N[C@@H](Cc2ccccc2)[C@H](O)CNC2CCCCC2)cc2[nH]ccc12`, for which the figures for the growth inhibition in experiment [1] and in experiment [4] were 97% (active) and 98% (active), respectively. For the same molecule, the inhibition in experiment [2] is 10%; in experiment [3], 3%. Also, the outcome in experiment [5], in experiment [6], in experiment [7] and in experiment [8] was inactive.

`COc1ccc(NC(=O)/C=C/c2ccccc2Cl)cc1OCCN1CCC(NCc2cccnc2)CC1`: the growth inhibition was 88% (active) in experiment [1] and 101% (active) in experiment [4]. The inhibition is 12% in experiment [2] and 1% in experiment [3]. Also, the result in experiment [5], in experiment [6], in experiment [7] and in experiment [8] was inactive.

Regarding `COc1cc(Nc2ccnc3ccc(C(F)(F)F)cc23)ccc1OCCCc1ccccc1`, the growth inhibition in experiment [1] is 51% (active); in experiment [4], 99% (active). The inhibition in experiment [2] is 11%; in experiment [3], -10%. The result in experiment [5], in experiment [6], in experiment [7] and in experiment [8] was inactive.

As for `CCN1CCC(N(Cc2ccc(-c3ccc(C(F)(F)F)cc3)cc2)C(=O)Cn2c(SCc3cccc(F)c3F)cc(=O)c3ccccc32)C1` (stereo not given), the growth inhibition in experiment [1] is 91% (active); in experiment [4] it was 90% (active). Further, the results for the inhibition in experiment [2] and in experiment [3] were 42% and 5%, respectively. The outcome in experiment [5], in experiment [6], in experiment [7] and in experiment [8] was inactive.

With `Oc1ccc(CCNCCCCCCNCCCc2ccc(Cl)cc2)cc1O`, the growth inhibition in experiment [1] is 3%; in experiment [4], 87% (active). The inhibition in experiment [2] is 13%; in experiment [3] it was -2%. Besides, the result in experiment [5], in experiment [6], in experiment [7] and in experiment [8] was inactive.

For `COc1ccc2nccc([C@@H](O)CN3CCC(NCc4cc5ccccc5[nH]4)CC3)c2c1`, the growth inhibition is 41% in experiment [1] and 92% (active) in experiment [4]. Besides, the inhibition in experiment [2] was 75% (active); in experiment [3] it was 4%. For the same molecule, the outcome in experiment [5], in experiment [6], in experiment [7] and in experiment [8] was inactive.

As to `COc1cccc(-c2ccc(O)c(CNCCc3cccc(F)c3)c2)n1`, the growth inhibition in experiment [1] is 67% (active); in experiment [4], 96% (active). Further, the inhibition was -14% in experiment [2] and 0% in experiment [3]. In addition, the result in experiment [5], in experiment [6], in experiment [7] and in experiment [8] was inactive.

Take `Clc1ncnc2ncn(Cc3cccc(Br)c3)c12`: the growth inhibition was 56% (active) in experiment [1] and 91% (active) in experiment [4]. Moreover, the inhibition is -5% in experiment [2] and 3% in experiment [3]. The outcome in experiment [5], in experiment [6], in experiment [7] and in experiment [8] was inactive.

As to `NC(=O)NC(=O)C=Cc1ccco1`, the results for the growth inhibition in experiment [1] and in experiment [4] were -3% and 97% (active), respectively. The inhibition is 32% in experiment [2] and -7% in experiment [3]. The result in experiment [5], in experiment [6], in experiment [7] and in experiment [8] was inactive.
